Measurements taken from PubChem BioAssay AID504607 (Sanford-Burnham Center for Chemical Genomics, 2011).
In all, about 6,200 compounds went through this assay and about 4,800 (77%) were called active. The set was probably picked from earlier hits. Only a sample is shown. Values without a mark were called inactive.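 The calls were made as follows: active = mean inhibition at 8 µM reaching about 37%, which flags the compound as non-specific (limit read from the data); inactive = the rest.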

Assay: luminescence decrease from intact luciferase reporter – cell-based, single concentration, SaOS-2, counter-screen for Mdm2/MdmX interaction inhibitor project, confirmation (AID 504607);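 also: p53-null SaOS-2 cells with luciferase driven by a doxycycline-inducible promoter; compound on cells about two nights before reading with doxycycline added after day one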
Settings: SaOS-2 full-length luciferase counterscreen, at 8 µM, stronger effect = higher value

SMILES	inhibition
C=CCn1c(SCc2c(C)noc2C)nc2sc3c(c2c1=O)CCC(C)C3 (stereo unspecified)	52.9% (active)
Cc1[nH]c(=O)c(C(=O)/C=C/c2ccccc2)c2c1CCCC2	53.3% (active)
Cc1ccc(C(=O)Nc2sc(Cc3ccc4c(c3)OCO4)c(C)c2C(N)=O)cc1	89.9% (active)
CC(C)(C)Nc1nc(-c2ccccn2)nc2ccccc12	23.3%
Cc1cccc(Nc2ccccc2C(=O)NCc2ccco2)c1C	39.6% (active)
Cc1cccc(-c2oc3ccc(-c4ccc5c(c4)OCO5)cc3c2C#Cc2cncn2C)c1	80.9% (active)
CCn1cc(CN2CCC(C(=O)Nc3cccc(-c4cccc(Cl)c4)c3)CC2)c(C)n1	74.2% (active)
CCOc1ccccc1NC(=O)Cn1nnc(C(=O)NCc2cccs2)c1N	80.5% (active)
COC(=O)CCNc1ccc2c(c1)OCCO2	51.5% (active)
CC(=O)Oc1c(C(=O)c2nnc(C)o2)c(=O)n(Cc2ccccc2)c2ccccc12	36.5% (active)
COc1ccc(CNC(=O)C[C@H]2C[C@H](C(=O)N3CCOCC3)[C@@]3(CCC4CCCC4)c4[nH]c5ccc(Cl)cc5c4CCN3C2=O)cc1OC	39.6% (active)
COc1ccc(-c2nc(-c3ccccc3)no2)c(OC)c1	95.8% (active)
COc1cc(NS(=O)(=O)c2ccc3ccccc3c2)c2ncccc2c1	22.5%
OC(CNCC1CCCO1)Cn1c2ccc(Br)cc2c2cc(Br)ccc21 (stereo unspecified)	52.2% (active)
Oc1c(Br)cccc1/C=N/Nc1c(F)c(F)c(F)c(F)c1F	56.7% (active)
Cc1cccc(NS(=O)(=O)c2ccc(-c3cnc(C4CC4)o3)cc2)c1	63.9% (active)
CCc1ccc2c(c1)C1(NN=C(c3ccccc3)S1)C(=O)N2 (stereo unspecified)	40.3% (active)
O=C(/C=C/c1ccc(OCc2c(F)cccc2Cl)cc1)N1CCOCC1	27.7%
CC[n+]1cc(C)ccc1/C=C/c1ccc(N(C)C)cc1	37.8% (active)
COc1ccc(-c2cn[nH]c2-c2ccc(OC)cc2)cc1	35.1%
CN(c1ccccc1)S(=O)(=O)c1cc(C(=O)N2CCN(c3ncccn3)CC2)ccc1Cl	83.9% (active)
CC1CN(C(=O)CCC(=O)NCCCN2CCC(Cc3ccccc3)CC2)c2cc(Cl)ccc2O1 (stereo unspecified)	40.4% (active)
Cc1nnnn1/C(=C\c1ccccc1)C(=O)OCC(=O)N1CC2(C)CC1CC(C)(C)C2 (stereo unspecified)	53.4% (active)

SMILES	inhibition
CN(c1ccc2nc3ccccc3c(=O)n2n1)C1CCCCC1	27.7%
N/C(=N\OC(=O)c1ccc2c(c1)OCO2)c1ccc(Br)cc1	137% (active)
COc1cc(N=Cc2c(O)[nH]c3ccccc23)cc(OC)c1OC	47% (active)
COc1ccccc1-n1nnnc1S(=O)(=O)Cc1ccc(Cl)cc1	52.1% (active)
Cc1c(CN2CCC(CO)(CCOc3ccccc3)CC2)[nH]c2ccc(Cl)cc12	53.7% (active)
COc1ccc(CNc2nc(NCc3ccc(OC)cc3)c3ncn(C4CCCC4)c3n2)cc1	73% (active)
O=C(CCCN1C(=O)/C(=C/c2cccs2)SC1=S)Nc1ccc(O)cc1	43% (active)
CCCOc1ccccc1C1CC(=O)Nc2cc3c(cc21)OCO3 (stereo unspecified)	74.9% (active)
Cc1cccn2c(=O)c3cc(C(=O)NCCN4CCOCC4)c(=N)n(Cc4cccnc4)c3nc12	57.1% (active)
O=C(/C=C/c1ccc(Cl)c([N+](=O)[O-])c1)c1cccnc1	67.5% (active)
CC(Nc1nc(N2CCCC2)nc2ccccc12)c1ccccc1 (stereo unspecified)	88.5% (active)
CCCC(=O)Nc1nc2ccc(NC(=O)c3cccnc3)cc2s1	108% (active)
COc1cccc(NC(=O)[C@H](Cc2c[nH]c3ccccc23)NC(=O)[C@@H]2Cc3ccccc3CN2)c1	53.2% (active)
O=C(CC(O)(C(F)(F)F)C(F)(F)F)Nc1ccc(Cl)c(Cl)c1	58.1% (active)
COc1ccc(C(=O)NC2CCCc3c2cnn3-c2cccc(C)c2C)c(OC)n1 (stereo unspecified)	54.8% (active)
COc1ccc2c(c1OC)C(=O)OC2Nc1nc(-c2ccccc2)cs1 (stereo unspecified)	51.2% (active)
CSc1nc(-c2ccccc2)nc(C(Cl)Cl)n1	49.7% (active)
COc1ccc(-c2ccc(Nc3ccc(S(=O)(=O)N4CCCC4)cc3)nn2)cc1OC	77.8% (active)
Cc1cc(C(=O)NC2CCCc3c2cnn3-c2cccc(C)c2C)c(C)o1 (stereo unspecified)	91% (active)
Cc1ccc2nc(-c3ccc(Br)cc3)cn2c1	133% (active)
O=C(Nc1ccc2c(c1)OCCO2)C1CCCC1	88.1% (active)
Nc1nc(CC(=O)CSc2ccc(Cl)cc2)nc(Nc2ccc(F)cc2)n1	29.2%
COC(=O)c1c(NC(=O)COc2ccc(Cl)cc2Cl)sc2c1CC(C)(C)NC2(C)C	3.07%
